Results filed as inconclusive are left out. Where a call stands in place of a potency, no number is given. Calls of active or inactive are those of the source. Calls come from the whole dose curve; as a rule, active = well fitted cell-killing curve with a large enough effect; inconclusive = small, poorly fitted or top-dose-only effect; inactive = no such curve, though single readings can be large or run the other way.
assay: qHTS of pediatric cancer cell lines to identify multiple opportunities for drug repurposing: Primary screen for Rh41 cells (AID 1347108); conditions: Rh41 rhabdomyosarcoma viability, CellTiter-Glo luminescence, 48 h; series mostly up to 46 µM; note: nearly all actives have a fitted effect of over 70% in size
Excerpt: Drug repurposing or repositioning has been offered as a strategy for drug development in oncology programs. This approach has special potential for childhood cancers and other rare or orphan diseases, where the expected return on new drug development has been a disincentive to pharmaceuticals. […] In this project we exploit the poly-pharmacology of drugs to discover new indications via phenotypic screening of a panel of 19 well-characterized cell lines derived from solid tumors seen in children and adolescents. The goal is to identify approved drugs with previously unrecognized anticancer properties that has the potential to reveal new mechanisms and biological processes involved in carcinogenesis or drug resistance. We employed a titration-based paradigm (quantitative high-throughput screening or qHTS), where all compounds were tested at multiple concentrations for their effect on cell viability. Concentration-response curves (CRCs) were derived directly from the primary screen, and both potency and efficacy values were used to identify compounds with robust bioactivity profiles. We screened the NIH Chemical Genomics Center (NCGC) Pharmaceutical Collection (NPC) and Mechanism Interrogation Plate (MIPE) small molecule collections of approved and investigational compounds against these cell lines; and measured metabolically active cells after 48 hours of compound treatment as a proxy for cell viability. […] Assay Submitter: Nathalia J. Martinez, National Center for Advancing Translational Sciences, National Institutes of Health, Rockville, MD, USA; email: natalia.martinez@nih.gov Shen, M et al. Quantitative high-throughput phenotypic screening of pediatric cancer cell lines identifies multiple opportunities for drug repurposing. Oncotarget 2017 Dec 19;9(4):4758-4772. PMID 29435139.
The cells were obtained from University of North Carolina (UNC), Pediatric Preclinical Testing Program (PPT), and Coriell Institute (CI). qHTS cell viability assay: Cells were assayed in growth media at a density of 500-1,000 cells/well. Five microliters of cells were dispensed into 1,536-well, white, solid-bottom, TC-treated plates (Greiner Bio One) using a multidrop dispenser and incubated at 37 degrees C, 5% CO2, under a humidified atmosphere for 5 hours. Twenty-three nanoliters of compounds and controls (neutral control DMSO or positive control bortezomib at final concentration of 2.3 µM) were subsequently transferred by Kalypsys pintool. For primary screens, the MIPE collection was tested at 11-point dilutions (final concentrations range from 0.78 nM to 46 µM) and the NPC collection at 8-point dilutions (final concentrations range from 0.59 nM to 46 µM). Compounds tested in follow-up screens were assayed at 11-point dilutions. Cells were incubated for 48 hours, followed by addition of 3 µL of CellTiter-Glo (Promega). After a 15 min incubation at room temperature, samples were analyzed for luminescence intensity using a ViewLux High-throughput CCD imager equipped with clear filters.
Potency is the fitted concentration of half-maximal effect.

| SMILES | Potency |
| --- | --- |
| O=C1OC(CCN2CCCCC2)OC1(c1ccccc1)c1ccccc1 (stereo not given) | inactive |
| CC(C)c1c(CN(C)C(C)Cc2ccccc2)n(C)n(-c2ccccc2)c1=O (stereo not given) | inactive |
| COC(=O)C(Cl)C(=O)OC | inactive |
| C[C@](O)(CS(=O)(=O)c1ccc(F)cc1)C(=O)Nc1ccc(C#N)c(C(F)(F)F)c1 | 2960 nM (active) |
| COC1CC(=C(c2cccs2)c2cccs2)C[N+](C)(C)C1 (stereo not given) | inactive |
| NCCc1ccc(O)cc1 | inactive |
| CCc1cc2c(s1)-n1c(C)nnc1CN=C2c1ccccc1Cl | inactive |
| C[N+]1(CCF)[C@@H]2CC[C@H]1CC(OC(=O)C(O)(c1ccccc1)c1ccccc1)C2 (stereo not given in full) | inactive |
| CCN(CCO)CCn1c(Cc2ccccc2)nc2c1c(=O)n(C)c(=O)n2C | inactive |
| C[C@@H]1CC2=CC(=O)CC[C@@H]2[C@H]2CC[C@@]3(C)[C@@H](CC[C@]3(C)O)[C@@H]21 | inactive |
| C=CCC1([C@H](C)CCC)C(=O)NC(=O)NC1=O | inactive |
| COc1cccc2c1C(=O)c1c(O)c3c(c(O)c1C2=O)C[C@@](O)(C(=O)CO)CC3OC1CC(N2CCOC(OC)C2)C(O)C(C)O1 (stereo not given in full) | 94.4 nM (active) |
| C[C@H](N)C(=O)c1ccccc1 | inactive |
| C[C@]12CC[C@H]3[C@@H](CCC4=CC(=O)CC[C@@H]43)[C@@H]1CC[C@@H]2OC(=O)CCC1CCCCC1 | inactive |
| CN1C(=O)NC(=O)C(C)(C2=CCCCC2)C1=O (stereo not given) | inactive |
| Nc1ccccc1C(=O)O | inactive |
| COc1ccc2c3c1O[C@H]1[C@H](O)CC[C@H]4[C@@H](C2)N(C)CC[C@@]341 | inactive |
| O=c1[nH]oc2c1CCNC2 | inactive |
| CC(C)c1cccc(C(C)C)c1O | inactive |
| c1ccc2c(c1)sc1ccccc12 | inactive |

| SMILES | Potency |
| --- | --- |
| COP(=S)(OC)Oc1ccc(SC)c(C)c1 | inactive |
| CC(C)=CC1C(C(=O)OCN2C(=O)C3=C(CCCC3)C2=O)C1(C)C (stereo not given) | inactive |
| CCOC(=O)CC(SP(=S)(OC)OC)C(=O)OCC (stereo not given) | inactive |
| CCOP(=S)(OCC)Oc1ccc2c(C)c(Cl)c(=O)oc2c1 | inactive |
| C[C@]12CCC(=O)C=C1CC[C@@H]1[C@H]3CC[C@](C)(O)[C@@]3(C)CC[C@@H]12 | 38900 nM (active) |
| O=C1c2ccccc2C(=O)c2ccccc21 | inactive |
| CNC(C)(C)Cc1ccccc1 | inactive |
| COP(=S)(OC)Oc1ccc(S(=O)(=O)N(C)C)cc1 | inactive |
| CCC1(c2ccc(N)cc2)CCC(=O)NC1=O (stereo not given) | inactive |
| NC(=O)CS(=O)C(c1ccccc1)c1ccccc1 (stereo not given) | inactive |
| C=CCN1C[C@H](C)N([C@H](c2ccc(C(=O)N(CC)CC)cc2)c2cccc(OC)c2)C[C@H]1C | inactive |
| CC(C)N(CCC(C(N)=O)(c1ccccc1)c1ccccn1)C(C)C (stereo not given) | inactive |
| O=P1(N(CCCl)CCCl)NCCCO1 (stereo not given) | inactive |
| NC(=O)c1cc([N+](=O)[O-])cc([N+](=O)[O-])c1 | inactive |
| COc1cccc([C@@]2(O)CCCC[C@@H]2CN(C)C)c1 | inactive |
| [N-]=[N+]=CC(=O)OC[C@H](N)C(=O)O | inactive |
| CC(C(=O)c1ccccc1)N(C)C (stereo not given) | inactive |
| CC(Cc1ccccc1)NCCn1cnc2c1c(=O)n(C)c(=O)n2C (stereo not given) | inactive |
| CN(C)CCc1c[nH]c2cccc(OP(=O)(O)O)c12 | inactive |
| NNc1ccccc1 | inactive |
